Several values for one entry are separate records, joined by “and”; a condition that tells them apart may be missing. Identical values can stand only once. This is part of a sample that, as a whole, favours compounds with a hit. Of some 83,000 tested, about 20% had one in any assay.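 48-hour exposure, single concentration, 96-well plates; percent growth endpoint where 0 means no net growth. Active: below 10.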 Activity calls are given as the source filed them.
What was measured:
Test in all cases: NCI-60 one-dose screen, 48 h (100 = growth as untreated, 0 = no growth, -100 = all killed)
SR leukemia = conditions: 10 µM unless noted
OVCAR-8 ovarian = conditions: 10 µM unless noted
OVCAR-5 ovarian = conditions: 10 µM unless noted
OVCAR-4 ovarian = conditions: 10 µM unless noted
SK-OV-3 ovarian = conditions: 10 µM unless noted
IGROV1 ovarian = conditions: 10 µM unless noted
OVCAR-3 ovarian = conditions: 10 µM unless noted
HS 578T breast = conditions: 10 µM unless noted
NCI/ADR-RES ovarian = conditions: 10 µM unless noted
T-47D breast = conditions: 10 µM unless noted
BT-549 breast = conditions: 10 µM unless noted
MDA-MB-435 melanoma = conditions: 10 µM unless noted
SW-620 colon = conditions: 10 µM unless noted
MCF7 breast = system: MCF7 breast
HCT-116 colon = conditions: 10 µM unless noted
HCC-2998 colon = conditions: 10 µM unless noted
KM12 colon = conditions: 10 µM unless noted
RPMI-8226 leukemia = conditions: 10 µM unless noted

| SMILES | growth (SR leukemia) | growth (OVCAR-8 ovarian) | growth (OVCAR-5 ovarian) | growth (OVCAR-4 ovarian) | growth (SK-OV-3 ovarian) | growth (IGROV1 ovarian) | growth (OVCAR-3 ovarian) | growth (HS 578T breast) | growth (NCI/ADR-RES ovarian) | growth (T-47D breast) | growth (BT-549 breast) | growth (MDA-MB-435 melanoma) | growth (SW-620 colon) | growth (MCF7 breast; 10 µM unless noted) | growth (HCT-116 colon) | growth (HCC-2998 colon) | growth (KM12 colon) | growth (RPMI-8226 leukemia) | growth (MCF7 breast; 10 µM) | growth (MCF7 breast; 100 µM) |
| --- | --- | --- | --- | --- | --- | --- | --- | --- | --- | --- | --- | --- | --- | --- | --- | --- | --- | --- | --- | --- |
| Cc1nn(-c2ccccc2)c2nc3c(nc12)C1=NCCN1C(c1ccc(Cl)cc1)N3 (stereo not given) | 6.3% (active) | 87.5% (inactive) | 91% (inactive) | 80.3% (inactive) | 104% (inactive) | 88.8% (inactive) | 95.4% (inactive) | 60.7% (inactive) | 98.6% (inactive) | 75.1% (inactive) | 98.3% (inactive) | 51.5% (inactive) | 76.6% (inactive) | 35.3% (inactive) | 68.8% (inactive) | -25.2% (active) | 66% (inactive) |  |  |  |
| O=C(Nc1ccc(-n2ccc3c(NC(=O)c4ccccc4)nccc32)cc1)c1ccc(N2CCOCC2)c(C(F)(F)F)c1 | 0.458% (active) | 23.6% (inactive) | 56.8% (inactive) | 59.8% (inactive) | 30.3% (inactive) | 27.2% (inactive) | 15.7% (inactive) | 50% (inactive) | 29% (inactive) | 28.2% (inactive) | 28.5% (inactive) | 33.6% (inactive) | 30.5% (inactive) | 23.2% (inactive) | 6.59% (active) | 40.8% (inactive) | 22.7% (inactive) |  |  |  |
| C=CCN1C(=O)/C(=c2\sc3n(c2=O)C2C(NN=3)N(CC)C(=O)N2CC)c2ccccc21 (stereo not given) | 23.8% (inactive) | 19% (inactive) | 44.9% (inactive) | 65.6% (inactive) | 34.2% (inactive) | 35.4% (inactive) | -11.4% (active) | 59.4% (inactive) | -1.04% (active) | 57.6% (inactive) | 25% (inactive) | -30.2% (active) | 30.9% (inactive) | 16.6% (inactive) | 10.7% (inactive) | 4.46% (active) | 20.1% (inactive) |  |  |  |
| COc1cc(/C=N/NC(=O)Cn2c(-c3ccc(C)o3)nc3ccccc32)ccc1OCc1ccccc1 | 74.5% (inactive) | 81.3% (inactive) | 88.1% (inactive) | 90% (inactive) | 91.7% (inactive) | 94.3% (inactive) | 82% (inactive) | 70.4% (inactive) | 92.6% (inactive) | 69.2% (inactive) | 92% (inactive) | 96.9% (inactive) | 89.9% (inactive) | 76.2% (inactive) | 71.9% (inactive) | 103% (inactive) | 85.1% (inactive) |  |  |  |
| CCOC(=O)Cc1cc(Br)c(OCc2ccccc2)c(Br)c1 | 84.5% (inactive) | 95.5% (inactive) | 85% (inactive) | 94.5% (inactive) | 109% (inactive) | 85.6% (inactive) | 113% (inactive) | 101% (inactive) | 102% (inactive) | 85.6% (inactive) | 98.3% (inactive) | 96.3% (inactive) | 113% (inactive) | 107% (inactive) | 93.8% (inactive) | 98.5% (inactive) | 107% (inactive) |  |  |  |
| CCOC(=O)C1C(=O)C=C(c2cc(OC)c(OC)c(OC)c2)CC1c1sc(N(C)Cc2ccccc2)nc1Cl (stereo not given) | 80.8% (inactive) | 82% (inactive) | 101% (inactive) | 86.8% (inactive) | 85.2% (inactive) | 95.6% (inactive) | 91.6% (inactive) | 55.9% (inactive) | 86.3% (inactive) | 66.6% (inactive) | 92.1% (inactive) | 95.1% (inactive) | 95.7% (inactive) | 77.4% (inactive) | 72.6% (inactive) | 105% (inactive) | 93.6% (inactive) |  |  |  |
| CN1C(=O)C(C2=NNC(c3ccccc3C(=O)O)C2)C(=O)N(C)C1=O (stereo not given) | 101% (inactive) | 103% (inactive) | 94.6% (inactive) | 99% (inactive) | 90.9% (inactive) | 106% (inactive) | 110% (inactive) | 93.6% (inactive) | 108% (inactive) | 87.4% (inactive) | 104% (inactive) | 104% (inactive) | 99.7% (inactive) | 99.7% (inactive) | 99.4% (inactive) | 117% (inactive) | 104% (inactive) |  |  |  |
| CC(=O)c1ccc(N2C(=O)c3ccc(Oc4ccccc4)cc3C2=O)cc1 | 119% (inactive) | 114% (inactive) | 103% (inactive) | 108% (inactive) | 108% (inactive) | 108% (inactive) | 107% (inactive) | 115% (inactive) | 105% (inactive) | 106% (inactive) | 98.8% (inactive) | 96.3% (inactive) | 98.8% (inactive) | 101% (inactive) | 104% (inactive) | 99.4% (inactive) | 95.6% (inactive) |  |  |  |
| O=C(CC(=O)c1cccc(Cl)c1)c1cccc(Cl)c1 | 2.96% (active) | 21.9% (inactive) | 46.8% (inactive) | 42% (inactive) | 47.5% (inactive) | 34.1% (inactive) | 32% (inactive) | 73.6% (inactive) | 8.52% (active) | 37.2% (inactive) | 47.6% (inactive) | 47.9% (inactive) | 30.7% (inactive) | 25.4% (inactive) | 19.8% (inactive) | 35% (inactive) | 41.9% (inactive) |  |  |  |
| Cc1cc(O)c2cc3c(O)c(O)ccc3cc2c1 | 101% (inactive) |  | 81.5% (inactive) |  | 109% (inactive) | 98.1% (inactive) | 133% (inactive) | 110% (inactive) | 109% (inactive) | 104% (inactive) | 109% (inactive) | 123% (inactive) | 114% (inactive) |  | 102% (inactive) | 114% (inactive) | 108% (inactive) | 115% (inactive) | 139% (inactive) | 4.83% (active) and -31.7% (active) |
| CCN1CCN(Cc2ccc(NC(=O)Nc3ccc(-n4ccc5c(NC(=O)c6ccccc6)nccc54)cc3)cc2C(F)(F)F)CC1 | -30.9% (active) | -28.5% (active) | 30.7% (inactive) | 78.8% (inactive) | 62.7% (inactive) | 43.9% (inactive) | -51.9% (active) | 74.1% (inactive) | 27.8% (inactive) | 75.6% (inactive) | 68.5% (inactive) | -61.5% (active) | -11.9% (active) | -90% (active) | -83.6% (active) | 68.3% (inactive) | 14.3% (inactive) |  |  |  |
| c1cc2c(cc1-c1cnc3nonc3n1)OCO2 | 21.4% (inactive) | 92.4% (inactive) | 93.7% (inactive) | 95.3% (inactive) | 82.8% (inactive) | 102% (inactive) | 70.5% (inactive) | 99.1% (inactive) | 93.2% (inactive) | 57.7% (inactive) | 95.2% (inactive) | 103% (inactive) | 83% (inactive) | 49.5% (inactive) | 102% (inactive) | 107% (inactive) | 74.8% (inactive) |  |  |  |
| O=C1CCCN1C1CCN2CCCc3cccc1c32 (stereo not given) | 83.5% (inactive) | 103% (inactive) | 99.9% (inactive) | 105% (inactive) | 110% (inactive) | 98.5% (inactive) | 121% (inactive) | 112% (inactive) | 108% (inactive) | 94.1% (inactive) | 134% (inactive) | 108% (inactive) | 108% (inactive) | 96.9% (inactive) | 101% (inactive) | 105% (inactive) | 109% (inactive) |  |  |  |
| CN(C)CCNC(=O)n1cc(-c2ccncc2)c(-c2cc(O)cc(Cl)c2)n1 | 29.6% (inactive) | 86.9% (inactive) | 106% (inactive) | 118% (inactive) | 90.8% (inactive) | 107% (inactive) | 109% (inactive) | 93.3% (inactive) | 100% (inactive) | 106% (inactive) | 102% (inactive) | 51.1% (inactive) | 109% (inactive) | 102% (inactive) | 86.2% (inactive) | 119% (inactive) | 106% (inactive) |  |  |  |
| NS(=O)(=O)c1ccc(CCn2c(SCC(=O)N/N=C/c3cccnc3)nc3ccccc3c2=O)cc1 | 65.3% (inactive) | 75.1% (inactive) | 108% (inactive) | 94.6% (inactive) | 115% (inactive) | 104% (inactive) | 84.7% (inactive) | 82.7% (inactive) | 105% (inactive) | 65.9% (inactive) | 79% (inactive) | 93.7% (inactive) | 96.7% (inactive) | 79.6% (inactive) | 77.3% (inactive) | 111% (inactive) | 81.8% (inactive) |  |  |  |
| CC(C)(CCc1ccccn1)C(=O)CCCc1ccccn1 | 90.9% (inactive) | 105% (inactive) | 103% (inactive) | 111% (inactive) | 108% (inactive) | 108% (inactive) | 110% (inactive) | 111% (inactive) | 106% (inactive) | 95.2% (inactive) | 105% (inactive) | 109% (inactive) | 106% (inactive) | 98.6% (inactive) | 93.9% (inactive) | 107% (inactive) | 106% (inactive) |  |  |  |
| CCN(CC)CCCCCCCCNc1c2ccc(Cl)cc2nc2ccc(OC)cc12 | -63.6% (active) |  | -24% (active) | -49.8% (active) | -29.1% (active) | -9.45% (active) | -38.3% (active) |  | -29.8% (active) | -37.9% (active) | -82.6% (active) | -81.9% (active) | -31.9% (active) | -75.1% (active) | -63.8% (active) | -89.1% (active) | -49.5% (active) | -43.8% (active) |  |  |
| COc1cccc(NC(=O)OC(C)C)c1 | 92.4% (inactive) | 106% (inactive) | 96.4% (inactive) | 93.1% (inactive) | 104% (inactive) | 99.7% (inactive) | 121% (inactive) | 99% (inactive) | 98.4% (inactive) | 93.8% (inactive) | 103% (inactive) | 92.8% (inactive) | 96.6% (inactive) | 102% (inactive) | 101% (inactive) | 96.7% (inactive) | 103% (inactive) |  |  |  |
